Measurements as given in the supplement of paper PMC10849652.
The full data set covers some 8,800 targets. This sample favours those with a hit. About 0.5% of all pairs of compound and target were hits.

What follows are targets tested with NC1(c2ccc(-c3nc4ccn5c(=O)[nH]nc5c4cc3-c3ccccc3)cc2)CCC1 (assay: log2 fold change, soluble protein after heating vs DMSO (PISA); higher = thermal stabilisation; K562 lysate, 10 uM; active = over 0.2 and 3.5 SD of the protein, either way, in both replicates (recomputed)).
In short: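 The values are log-two fold changes in thermal stability compared with solvent controls and come from duplicates. They were obtained by TMTpro 16plex LC-MS/MS, with channel sums equalised, on the supernatant after 21,000xg for 90 min. That supernatant came from crude K562 extract at 1 mg/mL protein treated with 10 μM compound for 30 min, heated for 3 min across 48°C-58°C, pooled and brought to 0.5% NP-40 at 4°C.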

UniProt P23677, sequence (P23677 whole entry, looked up): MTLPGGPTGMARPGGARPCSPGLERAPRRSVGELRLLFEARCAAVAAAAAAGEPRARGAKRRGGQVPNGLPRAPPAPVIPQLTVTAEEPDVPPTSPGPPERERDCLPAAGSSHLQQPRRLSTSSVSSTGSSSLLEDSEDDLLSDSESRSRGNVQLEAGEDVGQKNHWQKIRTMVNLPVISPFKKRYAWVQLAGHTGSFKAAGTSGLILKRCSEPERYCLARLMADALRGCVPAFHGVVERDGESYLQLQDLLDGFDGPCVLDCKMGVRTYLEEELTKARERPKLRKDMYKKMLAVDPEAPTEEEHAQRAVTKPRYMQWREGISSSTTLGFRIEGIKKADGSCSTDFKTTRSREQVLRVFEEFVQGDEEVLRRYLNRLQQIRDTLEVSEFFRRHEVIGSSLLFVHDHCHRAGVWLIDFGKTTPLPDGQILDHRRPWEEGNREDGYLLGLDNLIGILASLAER
UniProt Q9BX10, sequence (Q9BX10 whole entry, looked up): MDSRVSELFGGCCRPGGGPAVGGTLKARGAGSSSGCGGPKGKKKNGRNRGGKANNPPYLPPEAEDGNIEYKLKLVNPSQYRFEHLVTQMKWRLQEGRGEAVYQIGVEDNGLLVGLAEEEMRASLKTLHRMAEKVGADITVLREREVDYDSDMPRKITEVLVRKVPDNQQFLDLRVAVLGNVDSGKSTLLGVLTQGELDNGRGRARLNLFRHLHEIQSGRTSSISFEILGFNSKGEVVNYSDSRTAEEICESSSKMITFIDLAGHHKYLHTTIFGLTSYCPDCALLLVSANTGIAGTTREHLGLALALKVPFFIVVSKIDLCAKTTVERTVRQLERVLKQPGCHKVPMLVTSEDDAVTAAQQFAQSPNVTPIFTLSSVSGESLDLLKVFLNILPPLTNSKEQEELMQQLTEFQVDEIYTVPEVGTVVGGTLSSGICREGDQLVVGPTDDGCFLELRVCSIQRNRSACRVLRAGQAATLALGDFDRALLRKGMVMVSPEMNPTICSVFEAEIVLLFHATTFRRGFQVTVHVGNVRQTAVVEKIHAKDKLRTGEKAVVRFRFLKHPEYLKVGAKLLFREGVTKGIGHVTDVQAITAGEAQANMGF
UniProt Q9BT25, sequence (Q9BT25 whole entry, looked up): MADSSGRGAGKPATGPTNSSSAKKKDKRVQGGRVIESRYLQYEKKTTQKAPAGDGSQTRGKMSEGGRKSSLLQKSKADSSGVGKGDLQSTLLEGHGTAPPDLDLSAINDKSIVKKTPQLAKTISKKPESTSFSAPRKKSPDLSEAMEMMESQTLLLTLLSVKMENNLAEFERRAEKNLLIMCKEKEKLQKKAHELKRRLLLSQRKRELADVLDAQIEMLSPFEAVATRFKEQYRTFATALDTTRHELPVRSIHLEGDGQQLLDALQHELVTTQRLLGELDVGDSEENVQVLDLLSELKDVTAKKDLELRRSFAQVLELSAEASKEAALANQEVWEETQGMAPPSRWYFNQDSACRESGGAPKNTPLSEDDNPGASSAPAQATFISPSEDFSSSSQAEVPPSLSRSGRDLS
UniProt Q9NWZ3, sequence (Q9NWZ3 whole entry, looked up): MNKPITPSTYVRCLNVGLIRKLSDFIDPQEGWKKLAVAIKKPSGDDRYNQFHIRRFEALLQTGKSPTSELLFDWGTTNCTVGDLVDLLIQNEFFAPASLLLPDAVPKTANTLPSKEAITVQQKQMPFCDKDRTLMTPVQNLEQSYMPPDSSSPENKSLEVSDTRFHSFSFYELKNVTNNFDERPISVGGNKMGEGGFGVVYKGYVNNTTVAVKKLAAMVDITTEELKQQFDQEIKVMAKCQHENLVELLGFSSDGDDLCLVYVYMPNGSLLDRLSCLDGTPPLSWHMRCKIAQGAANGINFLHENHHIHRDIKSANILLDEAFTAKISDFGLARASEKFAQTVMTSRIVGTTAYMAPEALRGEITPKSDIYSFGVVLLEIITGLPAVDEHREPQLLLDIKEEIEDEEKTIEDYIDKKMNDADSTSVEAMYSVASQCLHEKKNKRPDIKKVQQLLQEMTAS
UniProt P19367, sequence (P19367 whole entry, looked up): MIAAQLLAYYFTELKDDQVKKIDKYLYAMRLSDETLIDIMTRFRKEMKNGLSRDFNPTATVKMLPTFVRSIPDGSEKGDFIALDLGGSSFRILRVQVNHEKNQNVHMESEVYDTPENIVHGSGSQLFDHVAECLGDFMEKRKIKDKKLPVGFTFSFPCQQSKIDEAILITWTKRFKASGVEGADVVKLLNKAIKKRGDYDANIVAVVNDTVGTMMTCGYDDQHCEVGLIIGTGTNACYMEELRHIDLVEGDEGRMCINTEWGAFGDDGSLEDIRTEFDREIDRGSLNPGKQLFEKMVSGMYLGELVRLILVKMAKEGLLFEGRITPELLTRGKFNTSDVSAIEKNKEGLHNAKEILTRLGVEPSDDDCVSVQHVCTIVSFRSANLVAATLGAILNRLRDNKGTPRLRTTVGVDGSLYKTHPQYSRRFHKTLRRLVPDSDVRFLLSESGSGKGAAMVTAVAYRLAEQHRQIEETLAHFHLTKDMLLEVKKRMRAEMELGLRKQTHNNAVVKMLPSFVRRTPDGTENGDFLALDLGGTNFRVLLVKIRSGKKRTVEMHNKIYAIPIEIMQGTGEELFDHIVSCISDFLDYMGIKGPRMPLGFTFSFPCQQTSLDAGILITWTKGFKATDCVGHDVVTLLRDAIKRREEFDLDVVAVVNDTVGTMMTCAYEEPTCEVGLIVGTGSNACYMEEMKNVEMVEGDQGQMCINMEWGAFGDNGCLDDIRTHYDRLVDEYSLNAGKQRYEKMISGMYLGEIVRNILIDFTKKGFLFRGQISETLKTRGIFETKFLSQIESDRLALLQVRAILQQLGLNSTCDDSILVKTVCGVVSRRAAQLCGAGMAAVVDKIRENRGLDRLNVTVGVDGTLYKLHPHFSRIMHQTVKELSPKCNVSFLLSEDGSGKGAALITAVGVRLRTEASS
UniProt Q9NVX7, sequence (Q9NVX7 whole entry, looked up): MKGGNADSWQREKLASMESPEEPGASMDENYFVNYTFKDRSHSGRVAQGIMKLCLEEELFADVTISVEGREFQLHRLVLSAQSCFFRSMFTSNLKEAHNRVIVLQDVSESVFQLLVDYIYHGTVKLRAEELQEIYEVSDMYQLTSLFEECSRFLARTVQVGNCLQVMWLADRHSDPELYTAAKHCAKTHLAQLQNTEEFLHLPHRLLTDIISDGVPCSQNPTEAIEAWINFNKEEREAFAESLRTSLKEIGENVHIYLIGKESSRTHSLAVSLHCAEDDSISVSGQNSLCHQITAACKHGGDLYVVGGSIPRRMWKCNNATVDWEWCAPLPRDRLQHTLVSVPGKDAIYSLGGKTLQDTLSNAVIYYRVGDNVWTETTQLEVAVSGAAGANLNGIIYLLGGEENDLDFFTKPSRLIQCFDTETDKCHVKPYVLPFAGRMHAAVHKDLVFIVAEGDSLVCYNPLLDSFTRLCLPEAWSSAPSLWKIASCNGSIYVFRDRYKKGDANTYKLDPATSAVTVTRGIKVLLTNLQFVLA
UniProt P14866, sequence (P14866 whole entry, looked up): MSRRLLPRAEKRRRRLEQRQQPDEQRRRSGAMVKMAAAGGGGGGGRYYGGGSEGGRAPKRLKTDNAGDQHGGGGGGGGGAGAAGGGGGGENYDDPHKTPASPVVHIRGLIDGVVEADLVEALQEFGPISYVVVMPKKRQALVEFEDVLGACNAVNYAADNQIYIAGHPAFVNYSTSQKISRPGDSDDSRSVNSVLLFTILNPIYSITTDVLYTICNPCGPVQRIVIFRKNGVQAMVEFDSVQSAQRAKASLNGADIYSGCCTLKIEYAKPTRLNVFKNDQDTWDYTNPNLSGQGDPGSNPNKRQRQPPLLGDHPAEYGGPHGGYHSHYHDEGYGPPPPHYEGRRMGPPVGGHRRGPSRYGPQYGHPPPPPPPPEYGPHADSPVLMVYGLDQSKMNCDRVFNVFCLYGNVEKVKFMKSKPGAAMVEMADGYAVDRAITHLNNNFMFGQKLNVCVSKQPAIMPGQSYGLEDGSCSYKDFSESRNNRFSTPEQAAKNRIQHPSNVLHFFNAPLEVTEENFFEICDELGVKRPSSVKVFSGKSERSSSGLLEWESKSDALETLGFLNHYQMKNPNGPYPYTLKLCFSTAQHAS
UniProt Q53GQ0, sequence (Q53GQ0 whole entry, looked up): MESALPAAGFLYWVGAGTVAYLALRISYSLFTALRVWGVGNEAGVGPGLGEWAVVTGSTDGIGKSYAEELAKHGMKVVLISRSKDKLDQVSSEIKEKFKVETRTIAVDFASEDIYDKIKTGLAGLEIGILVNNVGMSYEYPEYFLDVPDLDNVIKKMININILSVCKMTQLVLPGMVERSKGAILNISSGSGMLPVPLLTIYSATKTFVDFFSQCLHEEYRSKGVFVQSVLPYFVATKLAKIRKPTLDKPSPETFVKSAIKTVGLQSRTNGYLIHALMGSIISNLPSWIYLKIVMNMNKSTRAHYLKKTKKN
UniProt Q9ULR0, sequence (Q9ULR0 whole entry, looked up): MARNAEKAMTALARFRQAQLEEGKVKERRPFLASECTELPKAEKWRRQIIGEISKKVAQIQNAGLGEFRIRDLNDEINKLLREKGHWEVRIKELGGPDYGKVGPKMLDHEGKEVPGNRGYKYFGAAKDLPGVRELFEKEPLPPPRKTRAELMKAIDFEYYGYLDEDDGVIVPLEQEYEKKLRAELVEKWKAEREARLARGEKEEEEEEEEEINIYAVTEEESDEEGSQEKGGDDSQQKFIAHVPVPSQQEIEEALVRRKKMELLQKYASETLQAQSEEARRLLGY
UniProt Q99871, sequence (Q99871 whole entry, looked up): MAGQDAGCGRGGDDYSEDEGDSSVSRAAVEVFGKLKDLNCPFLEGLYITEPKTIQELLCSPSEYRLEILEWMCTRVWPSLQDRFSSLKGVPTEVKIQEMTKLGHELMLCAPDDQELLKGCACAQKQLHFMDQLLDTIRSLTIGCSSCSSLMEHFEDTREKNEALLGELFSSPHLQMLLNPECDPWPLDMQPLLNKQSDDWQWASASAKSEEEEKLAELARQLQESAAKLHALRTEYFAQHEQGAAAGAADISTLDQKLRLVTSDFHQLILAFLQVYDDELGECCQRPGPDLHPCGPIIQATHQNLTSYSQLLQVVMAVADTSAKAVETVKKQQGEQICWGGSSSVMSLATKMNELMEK

log2 fold change, inactive:
GTPBP2 (UniProt Q9BX10) 0.046
GMDS (UniProt O60547) -0.029
HSPA8 (UniProt E9PK54) 0.004
ILK (UniProt Q13418) -0.036
HNRNPUL2 (UniProt Q1KMD3) -0.008
KDM1A (UniProt O60341) -0.026
INF2 (UniProt Q27J81) -0.035
ITPKA (UniProt P23677) -0.027
INTS3 (UniProt Q68E01) -0.028
KBTBD4 isoform 2 (UniProt Q9NVX7) -0.039
HNRNPL (UniProt P14866) 0.022
HK1 isoform 2 (UniProt P19367) 0
HAUS8 (UniProt Q9BT25) 0.006
IMMT (UniProt Q16891) -0.035
HIST2H2AA3 (UniProt Q6FI13) 0.048
HAUS6 (UniProt Q7Z4H7) -0.004
ISY1 isoform 1 (UniProt Q9ULR0) -0.01
HLCS (UniProt P50747) 0.02
HSD17B12 (UniProt Q53GQ0) -0.045
HAUS7 isoform 2 (UniProt Q99871) -0.047
GTF2A1 (UniProt P52655) -0.012
IL18R1 (UniProt Q13478) 0.211
IRAK4 (UniProt Q9NWZ3) 0
